Reference: the supplement of paper PMC3334620
In all, about 33,000 sequences were measured (“E-score (-0.5 to 0.5)”: median about -0.01, highest 2% from about 0.26 on). The entries come from a sample that favours the highest values as a whole.

These sequences were tested against Ste12 (UniProt P13574) (assay: PBM E-score (8-mer binding enrichment) (E-score (-0.5 to 0.5)); higher = stronger / more preferred TF binding). Conditions: protein concentration: 200 nM; construct: GST-DNA-binding domain.
Protocol: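 Universal 'all 10-mer' protein binding microarrays (Agilent AMADID 015681) probed with GST-tagged S. cerevisiae TFs (full-length or DBD) made by in vitro transcription/translation (PURExpress), about 100-200 nM. Bound TF was detected with fluorescent anti-GST. Each ungapped 8-mer (which stands for itself and its reverse complement) is scored by the PBM enrichment score (E-score), a modified Wilcoxon-Mann-Whitney statistic from -0.5 to +0.5, computed with the Universal PBM Analysis Suite. Scale: above 0.35 generally sequence-specific binding.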

Sequence of UniProt P13574 (P13574 whole entry, the tested form may be a part): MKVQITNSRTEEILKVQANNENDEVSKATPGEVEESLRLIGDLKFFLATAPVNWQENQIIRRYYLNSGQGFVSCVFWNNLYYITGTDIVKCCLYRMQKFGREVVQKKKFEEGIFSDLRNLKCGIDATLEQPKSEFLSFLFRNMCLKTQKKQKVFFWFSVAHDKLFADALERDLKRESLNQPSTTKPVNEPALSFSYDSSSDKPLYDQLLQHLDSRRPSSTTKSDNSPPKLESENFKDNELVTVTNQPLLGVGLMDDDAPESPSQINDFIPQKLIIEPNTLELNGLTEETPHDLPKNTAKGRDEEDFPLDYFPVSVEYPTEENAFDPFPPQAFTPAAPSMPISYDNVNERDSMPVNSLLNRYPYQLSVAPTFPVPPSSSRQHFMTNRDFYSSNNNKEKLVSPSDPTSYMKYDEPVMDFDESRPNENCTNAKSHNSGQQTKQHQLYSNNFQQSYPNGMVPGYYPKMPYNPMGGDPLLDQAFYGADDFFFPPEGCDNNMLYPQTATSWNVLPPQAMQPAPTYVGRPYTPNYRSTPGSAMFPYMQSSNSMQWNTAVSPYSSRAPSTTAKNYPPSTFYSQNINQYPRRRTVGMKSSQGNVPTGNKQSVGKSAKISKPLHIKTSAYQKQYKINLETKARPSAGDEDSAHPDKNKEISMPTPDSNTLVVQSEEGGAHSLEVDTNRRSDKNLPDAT

Sequence	PBM E-score
ACGATGAA	0.274
CTCGCAGC	0.0324
TAACATAA	0.275
AAAAATAA	0.229
AGTGCGCC	-0.156
TAGTTTCA	0.36
CAAAACGG	0.302
AAGAAATC	-0.0981
ATATTCAT	0.227
AAAACGCC	0.099
GGTCCTGA	-0.163
ACTAAAAA	0.203
ACCGCCCG	-0.057
TACCAAAA	0.204
CTGAGTCA	0.0791
CATCAAAA	0.221
ATATTTTA	0.235
CTTGCGAC	-0.128
CGTCGCTC	-0.115
AGGGTTTA	0.00108
AAGTTTTG	0.116
CCGCAAGC	-0.226
ATGTTCCA	0.18
CTATGATA	-0.0247
AAAAAACA	0.331

Sequence	PBM E-score
ACAAAATA	0.0836
AAGCTAGC	-0.242
CAAACTAC	0.0311
CTCCCCGC	0.386
CACAACTA	0.153
AGTATACA	-0.108
CACCATAG	-0.041
CCCTGACA	-0.0188
CAAACAAC	0.223
AACGTCAG	-0.155
ATGTTCTC	-0.124
ACGTTTCG	0.297
ACCATCGC	0.0245
CCGAAAAC	0.0124
GAATCGAA	0.296
AACTCTCC	-0.129
CGTAAACA	0.186
CATGTTTA	0.199
ACGGGTCT	-0.211
ACTAAAAC	0.272
TTGTAAAA	0.315
GCCAATGA	-0.228
ATGCTCCA	0.0506
CTTAGCAC	-0.0994
TATCAACA	0.149

Sequence	PBM E-score
ACTGGTCC	-0.0777
TATCTTCA	0.15
CCCACCCC	0.391
AAGCCTTG	-0.00117
TAGTGACA	-0.0814
GTTTACGA	0.0472
CTTATGAA	0.204
CTGTGTCA	0.0491
GTGTAAAA	0.15
TCCGCCCA	-0.107
CTTGCATA	-0.045
GTTTTTTA	0.149
GGGTTCAC	-0.0147
GTATAAAA	0.241
ATTTAAAG	0.275
TACTCCCA	0.056
CTCATAAA	-0.00236
AACGTTTC	0.328
ATTTAAAA	0.314
CTTGAAAG	-0.0999
CTTACAAA	0.143
GCTTTAAA	0.155
GGAATCCC	0.0198
CAAACATG	0.179
AGGGCGGC	-0.0895

Sequence	PBM E-score
TAACGCGA	0.0877
AACATAAT	0.286
GGCGCTTA	0.0142
CTGTAACC	0.183
TATTTCAA	0.282
GATGAGTA	0.0183
ATTTGAAA	0.366
CCTTAAAA	0.162
ACCGCCGC	0.0865
GTATTAAA	0.166
GCATTTAA	0.12
AAAAACAC	0.233
GAAATAAA	0.282
GATTCGAA	0.277
TCCTAGCA	-0.0629
CAAACTTC	0.124
AATATGAA	0.269
CACTATTC	0.0168
CAATCGAA	-0.021
TATTTTAA	0.301
GACCGATA	-0.00126
GAGACCTA	-0.0109
TTTACAAA	0.294
ATTGTTTA	0.0651
GGGATAAC	-0.0162

Sequence	PBM E-score
GTCTCTGA	-0.168
ATTAAGGG	0.0581
ACAAATTA	0.263
ACAAGCAA	-0.00365
ATTATCCG	0.294
CCTTTTCA	-0.0167
TACACGTA	-0.00219
TATAAATA	0.228
GGGTGGGA	0.319
AATAGGGT	0.148
AGCAGTTG	-0.126
GCCCCGCC	0.33
GCATCTAC	0.0977
GAAACCTC	0.318
ATAAATTA	0.255
GCGAGCCA	-0.0412
AACGACCA	-0.0479
ACCTTAGT	-0.137
CTCGTTTA	0.0722
AAAATTAT	0.337
CCCTCCCG	0.0504
TTACCCAA	0.0694
AAAATGGA	0.237
ATAATATA	0.301
CACTTATG	0.00871

Sequence	PBM E-score
CACGGCAC	-0.113
CAGCCATC	-0.0408
GAATTCTC	0.262
AAACGCTA	0.112
TAATAATA	0.181
CCTTTTAA	0.0649
CTCAACGA	-0.137
TCATTTCA	0.242
CTTGTTGC	0.00409
AAAACATG	0.324
TAGATGAA	0.279
ATGAAAAC	0.349
AACTGAAC	0.0813
CTTGTTCA	-0.105
AATCTTAT	0.0186
ACTACTCA	-0.0467
CTTGAGGC	-0.184
ACTATGCG	0.0582
AATTAGTC	0.218
AAGTCGTA	-0.129
AAACCGTT	0.00687
AGTGTTTA	0.174
GTTTTTCA	0.217
CGAAAAAA	0.308
AGATCCCG	0.0252

Sequence	PBM E-score
AACCCGCC	0.0991
CTAATATA	0.0456
GATACATC	0.0608
ATTTATTC	0.121
CTGATCAG	-0.0327
ACGGAGGC	-0.187
AGCGCTAC	-0.0647
GGCAAGAA	0.0412
AAAATAAC	0.2
CCATCAAC	-0.144
CCCCGCCG	0.242
CAAAAGAA	0.156
GCCTATTA	0.0234
GTTGAAAC	0.399
GTTAAAAC	0.174
ATTGGGCG	-0.00653
CGTCGCCC	-0.121
GAGTATCC	-0.127
CCCGCGAG	0.119
ATCGCGCG	0.0537
CCCGCCGC	0.31
AGTTGAGC	-0.152
GCAATAAC	0.0195
